The campaign covered roughly 310,000 compounds. About 14,000 (4.5%) showed an effect of 50% or more. Effects have a minus sign here. This excerpt belongs to a sample that is enriched for strong results.
Target: human ether-à-go-go-related gene (hERG) potassium channel (human, UniProt Q12809)
Assay: primary screen, population patch clamp on CHO cells stably expressing hERG; higher = less effect of the substance
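Further: peak tail current of the secondary pulse compared with the same well before compound.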

Sequence of human ether-à-go-go-related gene (hERG) potassium channel (Q12809 whole entry, looked up): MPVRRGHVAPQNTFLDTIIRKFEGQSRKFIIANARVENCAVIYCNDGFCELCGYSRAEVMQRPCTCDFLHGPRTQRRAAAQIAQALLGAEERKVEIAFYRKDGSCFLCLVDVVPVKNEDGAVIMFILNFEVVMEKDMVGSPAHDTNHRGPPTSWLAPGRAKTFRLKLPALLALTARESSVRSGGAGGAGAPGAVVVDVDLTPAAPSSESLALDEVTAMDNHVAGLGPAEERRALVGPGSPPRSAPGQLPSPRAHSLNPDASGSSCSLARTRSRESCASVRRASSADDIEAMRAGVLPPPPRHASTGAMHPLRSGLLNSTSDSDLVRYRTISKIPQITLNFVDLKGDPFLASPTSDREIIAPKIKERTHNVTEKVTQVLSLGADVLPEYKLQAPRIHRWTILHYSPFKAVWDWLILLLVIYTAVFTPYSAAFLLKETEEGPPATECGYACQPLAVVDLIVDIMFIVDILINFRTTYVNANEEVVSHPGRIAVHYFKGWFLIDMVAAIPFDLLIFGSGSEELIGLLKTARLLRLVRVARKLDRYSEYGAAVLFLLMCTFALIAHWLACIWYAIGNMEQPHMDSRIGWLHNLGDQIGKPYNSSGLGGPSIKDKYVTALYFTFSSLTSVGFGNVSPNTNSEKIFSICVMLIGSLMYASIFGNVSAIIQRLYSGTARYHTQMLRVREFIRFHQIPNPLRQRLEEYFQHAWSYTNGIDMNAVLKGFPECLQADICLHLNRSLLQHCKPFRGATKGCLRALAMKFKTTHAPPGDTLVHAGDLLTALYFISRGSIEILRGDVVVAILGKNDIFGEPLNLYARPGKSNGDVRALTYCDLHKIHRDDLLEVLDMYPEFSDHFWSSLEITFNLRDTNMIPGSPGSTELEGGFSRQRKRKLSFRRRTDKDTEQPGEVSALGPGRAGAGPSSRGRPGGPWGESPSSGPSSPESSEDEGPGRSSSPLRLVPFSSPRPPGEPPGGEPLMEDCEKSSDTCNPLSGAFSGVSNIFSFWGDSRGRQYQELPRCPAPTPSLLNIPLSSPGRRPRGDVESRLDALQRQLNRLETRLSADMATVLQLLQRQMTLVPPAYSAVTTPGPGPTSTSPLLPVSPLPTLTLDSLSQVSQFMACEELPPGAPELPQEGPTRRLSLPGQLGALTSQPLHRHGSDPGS

Row | Structure (SMILES) | hERG current change (%, negative = inhibition) at 10uM
1 | COCCC1CCCCN1Cc1cn(-c2ccccc2)nc1-c1ccc2c(c1)OCO2 (centres unmarked) | -55.8%
2 | CCCCC(=O)Nc1cc(N(C)C)nc2ccccc12 | -66.3%
3 | CC(C)n1c(SCC(=O)Nc2ccc(F)cc2)nnc1C1CC1 | -50.1%
4 | O=S(=O)(NCC(c1cccnc1)N1CCN(c2ccc(F)cc2)CC1)c1cccs1 (centres unmarked) | -71.7%
5 | COCCCNC(=O)CCn1nc(-c2ccc(Cl)cc2)ccc1=O | -27.9%
6 | CC(C)n1nc(C(=O)N2CCN(S(=O)(=O)c3cccs3)CC2)c2ccccc2c1=O | -28.7%
7 | CSc1nccc(N/N=C/c2ccccc2)n1 | 23.9%
8 | O=C(Nc1ccnn1C1CCN(Cc2cccc(OCCO)c2)CC1)c1cccc(F)c1 | -12.3%
9 | COC(=O)c1ccc(Oc2nc(NC(C)(C)C)nc(N3CCOCC3)n2)cc1 | -16.1%
10 | CC(CCc1ccccc1)NC(=O)Cc1ccccc1 (centres unmarked) | 2.65%
11 | CC(=O)Nc1ccc(NC(=O)c2cc(=O)c3cc(C)c(C)cc3o2)cc1 | 24.6%
12 | COc1ccc(F)cc1C(=O)C1CCCN(Cc2cnc(C)s2)C1 (centres unmarked) | -21%
13 | CCOc1ccc(CN2CCN(Cc3cnn(CC)c3C)CC2CCO)cc1 (centres unmarked) | -67.8%
14 | COc1ccccc1CC(=O)N1CCC(CCC(=O)NC2CC2)CC1 | 13.8%
15 | COc1cc(C(=O)N/N=C(\C)Cc2ccccc2)cc(OC)c1OC | 9.1%
16 | NS(=O)(=O)c1ccc(Nc2ccc3nonc3c2[N+](=O)[O-])cc1 | 9.07%
17 | Cc1c(OCC(F)(F)F)ccnc1CSc1nc2ccccc2[nH]1 | 20.6%
18 | CS(=O)(=O)c1ccc(N2CCN(C3CC(=O)NC3=O)CC2)cc1 (centres unmarked) | 13.1%
19 | COc1ccc(COCC(O)CN(Cc2ccccc2)C(C)C)cc1OC (centres unmarked) | 0.398%
20 | CCc1ccc(CN2CCC(n3nccc3NC(=O)c3ccc4c(c3)OCO4)CC2)cc1 | -72%
21 | Cc1cc(C(=O)CN2C(=O)C(=O)N(C)C2=O)c(C)n1-c1cccc(S(=O)(=O)N2CCOCC2)c1 | -63.4%
22 | O=C(COc1ccccc1[N+](=O)[O-])N(Cc1cccc(Br)c1)C1CCS(=O)(=O)C1 (centres unmarked) | -57.8%
23 | CCCCn1nc(C(=O)N(CCOC)c2c(N)n(CCCC)c(=O)[nH]c2=O)c2ccccc2c1=O | 6.16%

Row | Structure (SMILES) | hERG current change (%, negative = inhibition) at 10uM
24 | CCOCCCN(C)C1CCN(C(=O)c2oc3ccccc3c2NC(=O)Cc2cccc([N+](=O)[O-])c2)CC1 | -75.3%
25 | COc1ccc(C(CCN2CCCCC2)c2c(OC)cc(OC)c3c(-c4ccccc4)cc(=O)oc23)cc1 (centres unmarked) | -55.1%
26 | Cc1cc(C)c(S(=O)(=O)c2c(C)cccc2C)c(OCC(C)C)n1 | 2.76%
27 | C=CCc1ccc(OC)c(OC)c1 | 23.8%
28 | CC(=O)Nc1ccc(S(=O)(=O)NCCC(=O)OCc2ccc([N+](=O)[O-])cc2)cc1 | -57.4%
29 | O=C(CSc1nc2ccccc2c(=O)n1Cc1ccc(C(=O)NC2CC2)cc1)NCc1ccco1 | -51.5%
30 | O=C(CNC(=O)c1cccs1)Nc1ccncc1 | 8.67%
31 | O=C1c2ccccc2C(=O)N1CSc1nnnn1-c1ccccc1 | -3.73%
32 | O=C(Nc1ccc2nsnc2c1)N1CCCCC1 | 22.2%
33 | OCCC1CN(Cc2cccc3nccnc23)CCN1Cc1ccc(F)c(F)c1 (centres unmarked) | -56.4%
34 | S=C(Nc1cccc(Cl)c1)N(CCCN1CCCC1)Cc1cccn1Cc1ccc(Cl)cc1 | -22.7%
35 | O=C(NC(=S)Nc1ccccc1N1CCOCC1)c1ccco1 | 9.73%
36 | Br.CC(C)(C)C(=O)Cn1c(=N)n(Cc2ccccc2)c2ccccc21 | -48.2%
37 | Cc1ccccc1-c1nn(-c2ccccc2)cc1C(=O)NCC(c1ccco1)N1CCCC1 (centres unmarked) | -14.3%
38 | O=[N+]([O-])c1ccc2c(c1)C(N1CCOCC1)/C(=C/COc1ccc(Cl)cc1Cl)O2 (centres unmarked) | -1.06%
39 | COCCNC(=O)c1onc(CSc2nc3ccccc3[nH]2)c1C(=O)NCCOC | -14.3%
40 | CCN(CC(=O)Nc1c(F)cccc1F)C(=O)CCNS(=O)(=O)c1ccc(C)c(C)c1 | 1.26%
41 | CN(Cc1ccccc1)S(=O)(=O)c1ccc(OCC(=O)Nc2cccc([N+](=O)[O-])c2)cc1 | -9.01%
42 | Fc1ccc(NC(=S)Nc2cccnc2)c(F)c1F | 20.1%
43 | COc1ccc(NS(=O)(=O)c2cc(NC(=O)c3ccc(=O)[nH]c3)ccc2C)cc1 | 15.1%
44 | CC(OC(=O)Cn1cnc2c1c(=O)n(C)c(=O)n2C)C(=O)NCc1ccccc1 (centres unmarked) | 3.36%
45 | Cc1ccnc(NC(=O)C2CCN(S(=O)(=O)c3ccc4ccccc4c3)CC2)c1 | 7.94%
46 | CC(C)Oc1ccc(CNC(=O)C2CCCN(S(=O)(=O)N3CCOCC3)C2)cc1 (centres unmarked) | -20.8%

Row | Structure (SMILES) | hERG current change (%, negative = inhibition) at 10uM
47 | CC(=O)Nc1ccc(S(=O)(=O)NCCC(=O)OCc2ccccc2F)cc1 | -8.68%
48 | CC(C)(C)C(=O)Nc1cc2c3c(c1)CC(=O)N3CCC2 | 18.3%
49 | CN(Cc1cccs1)C(=O)c1ccc(S(=O)(=O)N2CCCCC2)cc1 | -18.8%
50 | Cc1cc(C)n(-c2ccc(C(=O)N3CCN(S(=O)(=O)c4ccc(Cl)cc4)CC3)cc2)n1 | -25.8%
51 | C[C@H](NC(=O)OCc1ccccc1)C(=O)NNC(=O)[C@H](Cc1ccccc1)NC(=O)OC(C)(C)C | 31.2%
52 | COc1cccc(CN2CCN(Cc3ccon3)CC2CCO)c1 (centres unmarked) | 0.227%
53 | O=C(NCCOc1nc(N2CCCCC2)nc(N2CCOCC2)n1)Nc1ccccc1 | -0.098%
54 | O=[N+]([O-])c1ncn(C23CC4CC(CC(C4)C2)C3)n1 | -8.76%
55 | O=C(c1ccccc1Oc1ccc([N+](=O)[O-])cc1)N1CCOCC1 | -52%
56 | CC1(C)CC(=O)C(C(c2ccc(Br)cc2)C2C(=O)CC(C)(C)CC2=O)C(=O)C1 | 0.769%
57 | C=CCn1c(SC2CCOC2=O)nc2sc(C)c(C)c2c1=O (centres unmarked) | -11.2%
58 | S=c1[nH]nc(-c2cccc(Br)c2)o1 | 19.6%
59 | CN(C)c1ccc(C=NCCC2(c3ccccc3)CCOC(C)(C)C2)cc1 (centres unmarked) | 15.3%
60 | CSc1ccc(CN(C)C(=O)c2cc(=O)c3ccccc3o2)cc1 | -71.4%
61 | CNC(=O)C(C)N1c2cccc3cccc(c23)S1(=O)=O (centres unmarked) | 22.3%
62 | Cc1cc(C)c(S(=O)(=O)N2CCCOC2CNC(=O)C(=O)NCc2cccs2)c(C)c1 (centres unmarked) | -8.31%
63 | COC(=O)c1cc(COC(=O)c2nc3nccc(C)n3n2)oc1C | 15.7%
64 | C(=C\c1ccco1)/c1nc2ccccc2[nH]1 | 8.91%
65 | O=C(COc1ccc([N+](=O)[O-])cc1)Nc1ccc(S(=O)(=O)N2CCOCC2)cc1 | -53.8%
66 | COCCCNC(=O)CCCCCNS(=O)(=O)c1ccc(Br)cc1 | -21.4%
67 | Cc1cc(N2CCN(Cc3ccc4c(c3)OCO4)CC2)n2ncnc2n1 | 7.64%
68 | Cn1c(SCC(=O)NNC(=O)c2ccccc2O)nnc1-c1ccccc1 | 18%
69 | CCNc1nc(Oc2ccc(=O)[nH]n2)nc(SC)n1 | 8.57%

Row | Structure (SMILES) | hERG current change (%, negative = inhibition) at 10uM
70 | Clc1cc(Br)ccc1OCCCNCc1ccccc1.O=C(O)C(=O)O | -30.1%
71 | Cc1ccc(C(=O)N2CCN(c3cc4c(cc3[N+](=O)[O-])n(C)c(=O)n4C)CC2)cc1 | -66.6%
72 | COc1cccc2cc(C(=O)n3ccc(C)n3)c(=O)oc12 | 8.24%
73 | O=C(NCc1ccccc1F)C1CC(=O)N(c2ccc3c(c2)OCCO3)C1 (centres unmarked) | -2.83%
74 | Cn1c(=O)c2c3c(sc2n2c(SCc4ccccc4)nnc12)CCCC3 | -9.93%
75 | CCc1ccccc1NC(=O)COC(=O)c1c(C)nsc1NC | -2.87%
76 | O=C(CCNS(=O)(=O)c1ccccc1C(F)(F)F)NCCCSc1ccccc1 | -18.1%
77 | CC(=O)Nc1ccc(S(=O)(=O)N2CCN(c3nnnn3-c3ccccc3)CC2)cc1 | 13.1%
78 | CCOC(=O)c1cc2c(=O)n3ccccc3nc2n(C)c1=NC(=O)c1c(-c2c(F)cccc2Cl)noc1C | 14%
79 | O=C(CN(Cc1ccc(Cl)cc1)C(=O)CN1C(=O)COc2ccccc21)NC1CCCC1 | 15%
80 | CN(C)C=O.CNC(=O)CSc1nc2nc(C)cc(C)n2n1 | 0.176%
81 | CCCCN(CC)CCCNC(=O)c1cn(-c2ccc(OC)cc2)c(=O)c2ccccc12 | -56.5%
82 | Cn1ccnc1C(=O)c1cc(=O)c2ccccc2o1 | 8.14%
83 | CCN1C(=O)c2ccc(C(=O)Nc3ncc(C)s3)cc2C1=O | 6.29%
84 | CCCCc1ccc(NC(=S)NCCN2CCOCC2)cc1 | -39%
85 | N=C(N)c1c(O)n(C2CCCCC2)c(=O)n(C2CCCCC2)c1=O | 18.5%
86 | Cc1cc(C)n2c3c(c(C#N)c2n1)CC(C)(C)OC3 | 2.81%
87 | CCOc1ccccc1C(=O)Nc1cc(OC)ccc1OC | -3.8%
88 | COc1ccccc1NC(=O)c1ccc(N)cc1 | 5.63%
89 | C=C(C)CN1CC[C@]23c4c5ccc(O)c4O[C@H]2c2[nH]c4ccccc4c2C[C@@]3(O)C1C5.Cl.O | 4.9%

Reference: article PMC4336329 (PLoS ONE, 2015)
